Assay outcomes: PubChem, National Center for Advancing Translational Sciences (NCATS)
Shown are actives, neighbours in structure and some others; about 10% of the full set was active somewhere.
KB-V1 cytotox = KB-V1 MDR subline cytotoxicity; 400,000 compounds, 3.4% hits; AID 1347076; Potency, µM (doses to about 46.1 µM), actives largely listed as cytotoxic; KB-V1 MDR cells viability, CellTiter-Glo, 72 h; also: nearly all actives have a fitted effect of over 60% in size
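Drug-selected KB-V1 cells, grown in DMEM lacking phenol red with 10% FBS, receive compound titrations; after three days at 37 degrees C, surviving cell ATP is quantified by CellTiter-Glo luminescence and responses normalized and curve-fitted.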
RORgamma inh = blocks mouse ROR gamma transcriptional activity; Drosophila S2 Gal4-RORgamma UAS-luciferase reporter, 20 h; Potency, µM (top dose mostly 53.6 µM), most hits filed as inhibitors; 310,000 compounds, 5.4% hits; also: nearly all actives have a fitted effect of over 60% in size
Target sequence (P51450 whole entry, looked up, the tested form may be a part): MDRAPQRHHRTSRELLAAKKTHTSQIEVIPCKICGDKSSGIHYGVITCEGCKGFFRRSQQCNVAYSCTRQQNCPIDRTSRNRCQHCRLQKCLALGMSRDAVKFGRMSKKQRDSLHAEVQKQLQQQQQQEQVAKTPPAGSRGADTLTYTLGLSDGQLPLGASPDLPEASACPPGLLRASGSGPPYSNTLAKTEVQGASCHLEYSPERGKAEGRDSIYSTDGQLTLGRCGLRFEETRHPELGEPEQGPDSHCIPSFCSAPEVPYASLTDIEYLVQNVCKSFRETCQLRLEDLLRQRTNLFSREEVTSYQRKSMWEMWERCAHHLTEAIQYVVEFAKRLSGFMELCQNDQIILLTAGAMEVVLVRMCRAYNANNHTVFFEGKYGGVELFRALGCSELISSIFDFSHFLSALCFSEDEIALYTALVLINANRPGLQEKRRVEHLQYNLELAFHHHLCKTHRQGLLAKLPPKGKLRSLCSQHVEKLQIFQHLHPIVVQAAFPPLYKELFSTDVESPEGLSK
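Drosophila S2 cells stably expressing Gal4-DBD/mouse RORγ fusion under metallothionein promoter plus UAS-luciferase; compound 1 h, then 700 uM CuSO4 induction for 20 h at ambient temperature; inhibition read as reduced luminescence.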
KB-3-1 tox = kills parental KB-3-1 adenocarcinoma cells; KB-3-1 viability, CellTiter-Glo ATP luminescence, 72 h; Potency, µM (top dose mostly 46.1 µM), hits mostly cytotoxic; 400,000 compounds, 1.4% hits; AID 1347075; also: nearly all actives have a fitted effect of over 60% in size
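Parental KB-3-1 adenocarcinoma cells in phenol-red-free DMEM with 10% FBS were pin-treated with compounds at several concentrations, incubated 72 h at 37 °C, and viability read by CellTiter-Glo luminescence; concentration-effect curves were fitted after normalization.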
VP16 counter = inhibits Gal4-VP16 luciferase reporter, ROR gamma counter-screen; Drosophila S2 Gal4-VP16 UAS-luciferase, luminescence, 20 h; Potency, µM (doses to about 53.6 µM), most hits filed as inhibitors; 310,000 compounds, 3.5% hits; AID 2546;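 also: Gal4-VP16 expression switched on by copper sulfate through the metallothionein promoter; nearly all actives have a fitted effect of over 50% in size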
SW480 rerep = induces DNA re-replication in SW480 colon adenocarcinoma cells | SW480 DNA re-replication, Hoechst DNA content imaging, 48 h | 340,000 compounds, 1.8% hits | Potency, µM (doses to about 46.1 µM), hits mostly activators; also: nearly all actives have a fitted effect of over 55% in size
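Hoechst fluorescence of nuclei (405 nm excitation, 500-530 nm emission) measured by plate-scanning imager after 48 hr compound exposure at 37 C; re-replication scored as increased number of nuclei with elevated intensity.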
MCF10A rerep = inducers of DNA re-replication in MCF 10A breast cells; MCF 10A DNA re-replication, Hoechst nuclear intensity, 48 h; Potency, µM (doses to about 46.1 µM), hits mostly activators; 350,000 compounds, 2.9% hits; also: nearly all actives have a fitted effect of over 50% in size
Numbers stand for hits; 0 = inactive; ? = inconclusive; - = no result shown; [ ] = dose if it differs, or a comment. Calls follow the shape of the dose curve; as a rule, active = well fitted curve in the direction sought with a large enough effect; inconclusive = small, poorly fitted or top-dose-only effect, or another doubt; inactive = no such curve, though single readings can be large; an effect the other way counts as inactive or inconclusive.

SMILES	KB-V1 cytotox	RORgamma inh	KB-3-1 tox	VP16 counter	SW480 rerep	MCF10A rerep
Cc1ccc(C(=O)C2CCN(CC(=O)NC3CCCCC3)CC2)cc1	13µM	0[10 µM]	0	0	0	0
CCOC(=O)CSc1nc2ccccc2c(=O)n1NC(=O)c1ccccc1	?	0	0	0	0	0
Cc1cc(C)c(C)c(S(=O)(=O)N2CCC(C(=O)N(C)Cc3nc4ccccc4c(=O)[nH]3)CC2)c1C	23.1µM	-	0	-	0	0
CCc1ccc(S(=O)(=O)c2nnn3c2nc(Nc2cccc(C)c2C)c2sccc23)cc1	0	-	0	-	-	-
Fc1ccc(NC(=S)NNc2ncc(C(F)(F)F)cc2Cl)c(F)c1	14.6µM	5.01µM	20.6µM	?	?	0
Cc1nc(NC2CCCCC2)c2nc(-c3ccccc3)n(CCN(C)C)c2n1	-	0	-	0	-	-
N#Cc1c(NCCN)nc(NCc2ccccc2)c2c1CCN(Cc1ccccc1)C2	0	0	0	0	21µM	?
O=C(CN1CCN(Cc2ccc(F)cc2)C1=O)NCc1ccccc1	0	-	0	-	-	-
Cc1cc(-c2ccccc2)nc(N/N=C/c2ccc(O)cc2O)n1	?	?	?	0	?	0
COc1ccc(NS(=O)(=O)c2ccc3oc(SC4CCOC4=O)nc3c2)cc1 (centres undefined)	0	0	0	?	?	2.9µM
CCOC(=O)c1cnc(SC)nc1Nc1cccc2ccccc12	12µM	?	0	0	0	?
COc1ccc(C2NCCc3c2[nH]c2ccccc32)cc1CN1CCc2cc(OC)c(OC)cc2C1C (centres undefined)	0	0	0	0	?	?
CCCOC(=O)c1ccc(NC(=O)c2ccoc2C)cc1	0	?	0	0	0	0
COc1ccc(-c2n[nH]c(=S)n2Cc2ccco2)cc1	0	16µM	0	?	0	0
COc1ccccc1CN1CC[C@@]2(CCCN(C(=O)c3cccn3C)C2)C1	-	0	-	0	-	-
COc1ccc(CCNC(=O)c2c(O)nc3ccccn3c2=O)cc1OC	7.3µM	-	0	-	-	-
O=C1NC(=O)/C(=C/c2cc3c(cc2Br)OCO3)S1	0	0	0	0	0	0
O=C(CCN1CCc2ccccc2C(c2ccccc2)C1)c1ccc2c(c1)OCCO2 (centres undefined)	?	4.47µM	?	3.55µM	?	5.17µM
Cc1[nH]n2c(=O)c3c(nc2c1-c1ccc(F)cc1)CCCC3	0	0	?	0	0	0
CCCC(C)(C)C(=O)N1CCC1(C)C(=O)Nc1cccc2ccccc12 (centres undefined)	0	-	0	-	-	-
CCc1nn(CC(=O)NCc2ccc(OC)cc2OC)c(=O)c2cc3c(OC)cccc3n12	0	-	0	-	-	-
CCOc1ccc(CNC(=O)C2=Cc3cc(Br)ccc3OC2)cc1OC	0	-	0	-	-	-
COCCCNC(=O)C[C@@H]1C[C@@]2(C(=O)OC)CC(C)(C)CC=C2N(Cc2cccc3ccccc23)C1=O	?	-	0	-	-	-
O=C(CCCSc1ccccc1)Nc1nc(-c2ccco2)c(-c2ccco2)s1	?	0	0	?	0	14.6µM
Cc1ccc(OCCC(=O)OCC(=O)Nc2ccc(Cl)cn2)cc1	0	?	0	0	0	0
SMILES	KB-V1 cytotox	RORgamma inh	KB-3-1 tox	VP16 counter	SW480 rerep	MCF10A rerep
CC(C)CC(NC(=O)c1cccs1)c1nnc(SCc2ccc(Cl)c(Cl)c2)n1C (centres undefined)	?	0	?	0	0	18.4µM
Cc1csc(NC(=O)c2cnc3ccccc3n2)n1	0	11µM	0	?	0	0
OC(c1ccc(F)cc1)c1nc(-c2cccc(F)c2)cs1 (centres undefined)	0	-	0	-	-	-
Cc1ccc(S(=O)(=O)c2nc(S(C)(=O)=O)sc2N2CCCCCC2)cc1	6.5µM	0	0	0	0	0
CN(CC(=O)NC(c1ccccc1)c1ccccc1)Cc1nc2ccccc2c(=O)[nH]1	0	?	0	13µM	0[9.22 µM]	?
C(=C\c1nc(-c2ccccc2)oc1Nc1ccc2ccccc2c1)/c1ccccc1	-	0	-	0	-	-
O=C(Cn1c(-c2cccs2)cc2ccccc21)NCCCN1CCN(c2ccccc2F)CC1	0	-	0	-	-	-
O=C(NCC(c1cccs1)N1CCOCC1)C1CCN(S(=O)(=O)c2cc(Cl)ccc2Cl)CC1 (centres undefined)	9.2µM	-	0	-	0	0
Cc1noc(C)c1-c1ccc2ncnc(NCc3ccc(F)cc3)c2c1	-	0	-	0	-	-
Cc1ccccc1CNC(=O)c1ccc2nc(SCc3ccc(F)cc3)n(C)c2c1	0	-	0	-	-	-
Cc1ccccc1CSCC(=O)c1c(N)n(C)c(=O)n(C)c1=O	0	?	0	0	0	0
COc1cccc2sc(Nc3nnc(-c4ccccc4Cl)o3)nc12	0	2µM	?	2.5µM	2.6µM	?
CN1CCN(c2ncc3nc(-c4ccc(Cl)cc4)c(=O)n(Cc4cccs4)c3n2)CC1	-	0	-	0	-	-
CCN(C(=O)c1cc2cc(Br)cc(OC)c2oc1=O)c1ccccc1	0	-	0	-	-	-
COc1ccc2nc(SCC(=O)Nc3ccccc3C)[nH]c2c1	15µM	0	0	0	0	0
Clc1ccc(SCc2cn3ccccc3n2)cc1	0	8.91µM	0	0	0	0
CCN(CC)C(=O)c1cccc(-c2csc(C(O)c3ccc(OC)cc3)n2)c1 (centres undefined)	18.4µM	-	?	-	-	-
COc1ccc(C(=O)Nc2ccc(NC(=O)c3cccc(OC)c3)cn2)cc1	0	?	0	?	0	0
CC1=NN(C(=O)c2ccccc2Cl)C(O)(c2ccccc2)C1 (centres undefined)	0	6.3µM	0	7.1µM	0	0
COc1ccc(C(=O)Cn2c(NCCO)nc3ccccc32)cc1	0	0	0	0	0	0
Cc1c(Cl)cccc1NC(=S)NCC1COc2ccccc2O1 (centres undefined)	0	6.3µM	0	?	0	?
C=CCn1c(SCc2cc(C(C)=O)ccc2OCC)nc2ccccc2c1=O	2.3µM	0	1.2µM	0	1.8µM	1µM
COc1ccc(OCC(=O)NC(=S)N2CCCc3ccccc32)cc1	?	?	0	0	0	0
Cc1cc(C)c(-n2c(SCc3nc4ccccc4s3)n[nH]c2=O)c(C)c1	?	?	0	3.2µM	0	0
Cc1cc(S(=O)(=O)Nc2c(C)nn(C)c2C)c(Cl)cc1Cl	18.4µM	?	?	0	?	0
SMILES	KB-V1 cytotox	RORgamma inh	KB-3-1 tox	VP16 counter	SW480 rerep	MCF10A rerep
CCN1C(=O)[C@H]2[C@@H](c3ccc(-c4cccc(Cl)c4)c(OC)c3)N[C@@](CC(C)C)(C(=O)OC)[C@H]2C1=O	0	-	?	-	?	5.8µM
Cc1ccccc1-n1c(SCC(=O)NC2CC2)nc2ccccc2c1=O	0	-	0	-	-	-
Nc1nc(SCc2ccc(Cl)c(Cl)c2)n[nH]1	0	0	0	0	0	0
O=C(c1cc(COc2c(F)cccc2F)on1)N1CCC(c2ccncc2)CC1	?	?	23µM	?	0	?
CC(OC(=O)c1ccccc1NCCO)C(=O)NC1CCCCC1C (centres undefined)	9.2µM	-	0	-	0	0
Cn1c(O)c(N=NC(=O)c2ccccc2O)c2ccccc21	16.4µM	0	0	0	?	?
